# Records with an inconclusive call do not appear. Activity calls are given as the source filed them. The call rests on the fitted dose curve; in most records, active means well fitted curve in the direction sought with a large enough effect; inconclusive means small, poorly fitted or top-dose-only effect, or another doubt; inactive means no such curve, though single readings can be large; an effect the other way counts as inactive or inconclusive.
# Assay: S16 Schwann cell viability assay (CellTiter-Glo assay) (AID 624031); further: nearly all actives have a fitted effect of over 70% in size;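 on activity change, negative = cytotoxicity: cellular ATP luminescence as a viability measure; plate controls were DMSO-treated cells for no effect and cell-free wells for full effect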
# Conditions: S16 rat Schwann cells viability, 24 h; series mostly up to 57.5 µM; activity change, negative = cytotoxicity: at the top concentration
# Outline: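 Native S16 rat Schwann cells, 500-750 cells/well in DMEM with 10% FBS, dosed with compound after overnight culture and incubated 24h at 37 degree Celsius/5% CO2. Viability by CellTiter-Glo luminescence; % activity normalized to no-cell wells and DMSO-treated cells.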
# Potency means the concentration at half of the fitted maximal effect.
Structure (SMILES),"activity change, negative = cytotoxicity",Potency
CC(=O)Nc1ccc(S(=O)(=O)Nc2ccc([N+](=O)[O-])cc2)cc1,-0.0844% (inactive),–
Cc1ncc(CO)c(C=O)c1O,8.21% (inactive),–
O=C1C(O)=C(O)C(=O)C(O)=C1O,-9.74% (inactive),–
CC(C)[N+](C)(C)CC(O)COc1cccc2ccccc12 (stereo not given),0% (inactive),–
CC1CCc2c(N3CCC(O)CC3)c(F)cc3c(=O)c(C(=O)O)cn1c23 (stereo not given),1.98% (inactive),–
CCCCNC(=O)NS(=O)(=O)c1ccc(N)cc1,6.06% (inactive),–
CCOC(=O)c1ccc(N)cc1,2.46% [at 25.7 µM] (inactive),–
O=S(c1cc(Cl)cc(Cl)c1O)c1cc(Cl)cc(Cl)c1O,-0.762% (inactive),–
CC(=O)NC(=O)c1ccccc1O,0% (inactive),–
CC(=O)Nc1ccc(OC(=O)c2ccccc2OC(C)=O)cc1,-8.98% (inactive),–
O=C(Nc1cccc(C2=NCCN2)c1)Nc1cccc(C2=NCCN2)c1,-3.8% (inactive),–
CC(=O)O[C@H]1C[C@@H]2CC[C@@H]3[C@H](CC[C@@]4(C)[C@H]3C[C@H]([N+]3(C)CCCCC3)[C@@H]4OC(C)=O)[C@@]2(C)C[C@@H]1N1CCCCC1,-0.657% (inactive),–
COc1cc(C)nc(-n2nc(C)cc2OC)n1,4.85% [at 25.7 µM] (inactive),–
COc1ccc(CCN(C)CCCN2CCc3cc(OC)c(OC)cc3CC2=O)cc1OC,-3.11% (inactive),–
CC(=O)Nc1ccc(OCC(O)CNC(C)C)cc1 (stereo not given),-22.8% (inactive),–
CC(=O)NCCCCCC(=O)O,2.66% (inactive),–
CCN1/C(=C/C=C/c2sc3ccccc3[n+]2CC)Sc2ccccc21,–,4.05 µM (active)
O=C(O)CCC(=O)Nc1ccc(S(=O)(=O)Nc2nccs2)cc1,5.48% [at 25.7 µM] (inactive),–

Structure (SMILES),"activity change, negative = cytotoxicity",Potency
N#CCC(=O)NN,-15.8% (inactive),–
CC(=O)N[C@@H](CCC(=O)O)C(=O)O,-13.6% (inactive),–
CCN(CC)CCNC(=O)COc1ccc(OC)cc1,7.65% (inactive),–
CN1CCN(c2cc3c(cc2F)c(=O)c(C(=O)O)cn3-c2ccc(F)cc2)CC1,1.27% (inactive),–
CC(=O)Oc1ccc(C)cc1,12.4% (inactive),–
Cc1cccc(C)c1NC(=O)c1ccccc1C(=O)O,-1.77% (inactive),–
COc1cc(NS(=O)(=O)c2ccc(N)cc2)ncn1,-8.63% [at 25.7 µM] (inactive),–
NS(=O)(=O)c1ccc(Cl)c(S(N)(=O)=O)c1,-0.852% (inactive),–
COc1ccc(CN(CCN(C)C)c2ncccn2)cc1,4.24% (inactive),–
Nc1ccc(C(=O)NCC(=O)O)cc1,7.5% [at 25.7 µM] (inactive),–
CC(C)(C)NC[C@H](O)COc1cccc2c1CCCC2=O,-2.05% [at 25.7 µM] (inactive),–
Cc1nc(-c2ccc(Cl)cc2)oc1COC(C)(C)C(=O)O,-5.51% (inactive),–
CCN(CC)CCOc1ccc2c(c1)C(=O)c1cc(OCCN(CC)CC)ccc1-2,-0.592% (inactive),–
OC1C(O)C(O)C(O)C(O)C1O (stereo not given),-4.13% (inactive),–
N=C(N)N1CCc2ccccc2C1,9.49% (inactive),–
Cc1cccc(C)c1NC(=O)CN1CCCCCC1,0% (inactive),–
COC(=O)C(c1ccccc1Cl)N1CCc2sccc2C1 (stereo not given),1.97% (inactive),–

# Assay: S16 Schwann cell PMP22 intronic element firefly luciferase assay (AID 624032); further: nearly all actives have a fitted effect of over 30% in size;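 on activity change, negative = inhibition: plate controls were DMSO for no effect and PTC124 positive control mean for full effect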
# Conditions: S16 rat Schwann cells, PMP22 element FLuc, 24 h; series mostly up to 57.5 µM; activity change, negative = inhibition: at the top concentration
# Outline: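 Rat S16 Schwann cells stably carrying firefly luciferase driven by a PMP22 intronic element, in 10% FBS, treated 24 h at 37 C. ONE-Glo luminescence normalized to PTC124 control and DMSO (0%); curves classed by r2, magnitude and activity.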
Structure (SMILES),"activity change, negative = inhibition",Potency
CC(=O)Nc1ccc(S(=O)(=O)Nc2ccc([N+](=O)[O-])cc2)cc1,8.49% (inactive),–
Cc1ncc(CO)c(C=O)c1O,-10.6% (inactive),–
O=C1C(O)=C(O)C(=O)C(O)=C1O,-2.3% (inactive),–
CC(C)[N+](C)(C)CC(O)COc1cccc2ccccc12 (stereo not given),39.6% (inactive),–
CC1CCc2c(N3CCC(O)CC3)c(F)cc3c(=O)c(C(=O)O)cn1c23 (stereo not given),11.9% (inactive),–
CCCCNC(=O)NS(=O)(=O)c1ccc(N)cc1,-8.45% (inactive),–
CCOC(=O)c1ccc(N)cc1,-2.5% [at 25.7 µM] (inactive),–
O=S(c1cc(Cl)cc(Cl)c1O)c1cc(Cl)cc(Cl)c1O,17.4% (inactive),–
CC(=O)NC(=O)c1ccccc1O,-1.69% (inactive),–
CC(=O)Nc1ccc(OC(=O)c2ccccc2OC(C)=O)cc1,–,32.2 µM (active)
O=C(Nc1cccc(C2=NCCN2)c1)Nc1cccc(C2=NCCN2)c1,-20.2% (inactive),–
CC(=O)O[C@H]1C[C@@H]2CC[C@@H]3[C@H](CC[C@@]4(C)[C@H]3C[C@H]([N+]3(C)CCCCC3)[C@@H]4OC(C)=O)[C@@]2(C)C[C@@H]1N1CCCCC1,-20.6% (inactive),–
COc1cc(C)nc(-n2nc(C)cc2OC)n1,-10.9% [at 25.7 µM] (inactive),–
COc1ccc(CCN(C)CCCN2CCc3cc(OC)c(OC)cc3CC2=O)cc1OC,4.54% (inactive),–
CC(=O)Nc1ccc(OCC(O)CNC(C)C)cc1 (stereo not given),1.06% (inactive),–
CC(=O)NCCCCCC(=O)O,-7.67% (inactive),–
CCN1/C(=C/C=C/c2sc3ccccc3[n+]2CC)Sc2ccccc21,–,2.03 µM (active)
O=C(O)CCC(=O)Nc1ccc(S(=O)(=O)Nc2nccs2)cc1,17.5% [at 25.7 µM] (inactive),–

Structure (SMILES),"activity change, negative = inhibition",Potency
N#CCC(=O)NN,-6.06% (inactive),–
CC(=O)N[C@@H](CCC(=O)O)C(=O)O,-3.11% (inactive),–
CCN(CC)CCNC(=O)COc1ccc(OC)cc1,19.4% (inactive),–
CN1CCN(c2cc3c(cc2F)c(=O)c(C(=O)O)cn3-c2ccc(F)cc2)CC1,7.33% (inactive),–
CC(=O)Oc1ccc(C)cc1,0.408% (inactive),–
Cc1cccc(C)c1NC(=O)c1ccccc1C(=O)O,0.542% (inactive),–
COc1cc(NS(=O)(=O)c2ccc(N)cc2)ncn1,-13.8% [at 25.7 µM] (inactive),–
NS(=O)(=O)c1ccc(Cl)c(S(N)(=O)=O)c1,-9.54% (inactive),–
COc1ccc(CN(CCN(C)C)c2ncccn2)cc1,19.5% (inactive),–
Nc1ccc(C(=O)NCC(=O)O)cc1,-15.1% [at 25.7 µM] (inactive),–
CC(C)(C)NC[C@H](O)COc1cccc2c1CCCC2=O,21.4% [at 25.7 µM] (inactive),–
Cc1nc(-c2ccc(Cl)cc2)oc1COC(C)(C)C(=O)O,30.8% (inactive),–
CCN(CC)CCOc1ccc2c(c1)C(=O)c1cc(OCCN(CC)CC)ccc1-2,–,8.09 µM (active)
OC1C(O)C(O)C(O)C(O)C1O (stereo not given),14.8% (inactive),–
N=C(N)N1CCc2ccccc2C1,17.3% (inactive),–
Cc1cccc(C)c1NC(=O)CN1CCCCCC1,15.3% (inactive),–
COC(=O)C(c1ccccc1Cl)N1CCc2sccc2C1 (stereo not given),-12.5% (inactive),–

# Source: PubChem BioAssay (NCATS)
